Among the data in PubChem BioAssay (NCATS) are Potency and outcome values, retold here.

The target in test [1] is Glutaminase kidney isoform, mitochondrial (Homo sapiens) (UniProt O94925). As to the kind of experiment: qHTS for Inhibitors of Glutaminase (GLS): LOPAC Validation (AID 624146). Further: nearly all actives have a fitted effect of over 60% in size. Further: potency means the concentration at half of the fitted maximal effect. The settings on record: glutaminase enzyme activity inhibition; series mostly up to 46.1 µM. In outline: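 hKGA in 45 mM KH2PO4 (pH 8.2), 0.02% Tween-20 with compound, then 1mM L-Glutamine (stock as added) plus glutamate oxidase/HRP/Amplex red coupling mix. Fluorescence read initially and after 30 min at RT; signal change reflects glutamate formation.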
Glutaminase kidney isoform, mitochondrial (Homo sapiens), sequence (O94925 whole entry, looked up, canonical isoform): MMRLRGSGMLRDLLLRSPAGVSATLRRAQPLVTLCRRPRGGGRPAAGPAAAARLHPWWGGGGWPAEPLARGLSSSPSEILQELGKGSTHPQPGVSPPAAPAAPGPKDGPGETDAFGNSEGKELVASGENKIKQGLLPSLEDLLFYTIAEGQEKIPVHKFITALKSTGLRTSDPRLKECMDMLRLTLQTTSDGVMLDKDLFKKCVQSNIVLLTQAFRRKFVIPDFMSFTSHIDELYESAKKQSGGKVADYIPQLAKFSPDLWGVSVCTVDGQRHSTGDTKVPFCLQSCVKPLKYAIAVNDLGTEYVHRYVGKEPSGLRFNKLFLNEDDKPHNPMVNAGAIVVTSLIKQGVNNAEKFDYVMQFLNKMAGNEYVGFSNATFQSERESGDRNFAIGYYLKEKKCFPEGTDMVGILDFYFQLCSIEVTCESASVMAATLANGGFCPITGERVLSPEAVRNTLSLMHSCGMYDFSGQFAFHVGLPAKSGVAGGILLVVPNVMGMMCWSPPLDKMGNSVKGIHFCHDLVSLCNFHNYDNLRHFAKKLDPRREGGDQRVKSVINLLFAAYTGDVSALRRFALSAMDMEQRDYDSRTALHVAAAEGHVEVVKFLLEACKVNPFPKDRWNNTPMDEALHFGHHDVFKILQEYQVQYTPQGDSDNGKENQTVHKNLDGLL

The nature of test [2]: qHTS of Trypanosoma Brucei Inhibitors: LOPAC Validation (AID 624147). The settings on record: purified enzyme assay, luminescence, 45 min; series mostly up to 57.5 µM. The gist of the method: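 ADP (130 uM final) triggers the TbPYK reaction after compound addition; incubation is 45 min at room temperature. Kinase-Glo Plus is then added and luminescence imaged. Normalized data are fitted to concentration-effect curves.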

Test [3] addresses Glucagon-like peptide 1 receptor (Homo sapiens) (UniProt P43220). The test can be described thus: qHTS of GLP-1 Receptor Agonists: LOPAC Validation (AID 624148).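 Further: luminescence from a luciferase reporter switched on by cAMP; higher luminescence signal means agonism.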 The following applies: GLP-1R agonist cell assay; series mostly up to 46.1 µM. The gist of the method: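 Agonism scored as increased luciferase luminescence driven by cAMP in HEK293 clones carrying GLP-1R. Cells settled 12 hours, received compound for 4-6 hr at 37 deg C, 5% CO2, and were read after 12 min detection reagent at RT.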

Test [4] in a line: qHTS of Nrf2 Activators: LOPAC Validation (AID 624149). The following applies: Nrf2/ARE reporter cell assay; series mostly up to 46.1 µM. In outline: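 Luciferase signal from ARE activation, read with Steady-Glo after 30 min at room temperature. Compounds were pin-transferred onto AREc32_Fluc cells (1000/well, OPTI-MEM/5% FBS, seeded overnight) and left 24 hr at 37 deg C.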
Test [5] in a line: HTS Assay for Allosteric Antagonists of the Human D2 Dopamine Receptor: Hit Validation in HTRF (AID 624455). Further: potency means the concentration at half of the fitted maximal effect.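 Further: stable D1 dopamine receptor cell line scored for blocking the D1 response.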 The following applies: Cells stably expressing D1 dopamine receptor, inhibition mode; series mostly up to 46.1 µM. The gist of the method: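 Inhibition of the D1-mediated response was measured by HTRF. Cells used were a line stably expressing the D1 dopamine receptor.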

Test [6] has as its target Luciferin 4-monooxygenase (Photinus pyralis) (UniProt P08659). As to the kind of experiment: Biochemical firefly luciferase enzyme assay for NPC (AID 624030).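 Further: purified P. pyralis luciferase at 10 nM with luciferin and ATP substrate; nearly all actives have a fitted effect of over 70% in size.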 The following applies: purified P. pyralis luciferase, luminescence, 5 min; series mostly up to 58.6 µM. In outline:
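Direct inhibition of firefly luciferase enzyme (10 nM final, 50 mM Tris Acetate) assessed by luminescence within 5 minutes. Percent activity scaled between DMSO and PTC124 positive control, with concentration-effect curves classified by fit quality and response.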

Test [7] is described as follows: S16 Schwann cell PMP22 intronic element firefly luciferase assay (AID 624032). Further: potency means the concentration at half of the fitted maximal effect; nearly all actives have a fitted effect of over 30% in size. The following applies: S16 rat Schwann cells, PMP22 element FLuc, 24 h; series mostly up to 57.5 µM. In outline: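 Luciferase reporter of PMP22 intronic-element expression in stably transfected S16 rat Schwann cells, read by ONE-Glo luminescence after 24 h compound exposure at 37 C. Activity scaled between DMSO (0%) and positive-control PTC124; concentration-effect curves quality-classified.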

A short description of test [8]: S16 Schwann cell PMP22 intronic element beta-lactamase assay (AID 624044; calls by dose curve; further: nearly all actives have a fitted effect of over 15% in size). The following applies: S16 rat Schwann cells, PMP22 element beta-lactamase FRET, 24 h; series mostly up to 38.3 µM. The gist of the method:
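Beta-lactamase reporter under a PMP22 intronic regulatory element in stable S16 rat Schwann cells; 24 h compound exposure. 460 nm blue signal normalized between DMSO (0%) and potassium clavulanate, with 535 nm FRET tracking viability; curves classed by r2 and response.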

The nature of test [9]: S16 Schwann cell viability assay (CellTiter-Glo assay) (AID 624031).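 Further: native untransfected S16 rat Schwann cells; nearly all actives have a fitted effect of over 70% in size.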 The settings on record: S16 rat Schwann cells viability, 24 h; series mostly up to 57.5 µM. In outline: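 Rat S16 Schwann cells without reporter constructs received compound or DMSO for 24 h at 37 °C under 5% CO2. Cellular ATP was then quantified by CellTiter-Glo luminescence, with vehicle wells defined as 0% activity and cell-free wells as reference.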

A short description of test [10]: Cytotoxicity counterscreen for NFkB agonists and antagonists (AID 624476).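 Further: cells exposed to compound for 48 hours.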 Further: potency means the concentration at half of the fitted maximal effect. The settings on record: NFkB reporter cell line viability counterscreen; series mostly up to 46.1 µM.

Values joined by “and” are separate entries in the source; they are usually repeats but may differ in a detail not shown here. Identical values can stand only once. Inconclusive results are not listed. Active and inactive are the calls of the source. Unless noted, the call rests on the fitted dose curve; in most records, active means well fitted curve in the direction sought with a large enough effect; inconclusive means small, poorly fitted or top-dose-only effect, or another doubt; inactive means no such curve, though single readings can be large; an effect the other way counts as inactive or inconclusive.

Glucagon-like peptide 1 receptor (Homo sapiens), sequence (P43220 whole entry, looked up): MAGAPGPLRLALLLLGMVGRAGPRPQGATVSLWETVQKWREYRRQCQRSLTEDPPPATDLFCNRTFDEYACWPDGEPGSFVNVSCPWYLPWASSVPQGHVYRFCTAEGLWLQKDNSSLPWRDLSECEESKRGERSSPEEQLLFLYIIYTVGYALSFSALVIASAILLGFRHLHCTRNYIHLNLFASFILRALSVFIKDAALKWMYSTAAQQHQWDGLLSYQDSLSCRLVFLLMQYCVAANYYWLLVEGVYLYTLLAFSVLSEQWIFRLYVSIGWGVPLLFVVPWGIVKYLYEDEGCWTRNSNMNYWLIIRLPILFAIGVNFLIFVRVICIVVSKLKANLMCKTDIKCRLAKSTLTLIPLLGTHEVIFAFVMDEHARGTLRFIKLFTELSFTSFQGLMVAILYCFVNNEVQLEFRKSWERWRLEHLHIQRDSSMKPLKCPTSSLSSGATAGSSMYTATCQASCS
Luciferin 4-monooxygenase (Photinus pyralis), sequence (P08659 whole entry, looked up): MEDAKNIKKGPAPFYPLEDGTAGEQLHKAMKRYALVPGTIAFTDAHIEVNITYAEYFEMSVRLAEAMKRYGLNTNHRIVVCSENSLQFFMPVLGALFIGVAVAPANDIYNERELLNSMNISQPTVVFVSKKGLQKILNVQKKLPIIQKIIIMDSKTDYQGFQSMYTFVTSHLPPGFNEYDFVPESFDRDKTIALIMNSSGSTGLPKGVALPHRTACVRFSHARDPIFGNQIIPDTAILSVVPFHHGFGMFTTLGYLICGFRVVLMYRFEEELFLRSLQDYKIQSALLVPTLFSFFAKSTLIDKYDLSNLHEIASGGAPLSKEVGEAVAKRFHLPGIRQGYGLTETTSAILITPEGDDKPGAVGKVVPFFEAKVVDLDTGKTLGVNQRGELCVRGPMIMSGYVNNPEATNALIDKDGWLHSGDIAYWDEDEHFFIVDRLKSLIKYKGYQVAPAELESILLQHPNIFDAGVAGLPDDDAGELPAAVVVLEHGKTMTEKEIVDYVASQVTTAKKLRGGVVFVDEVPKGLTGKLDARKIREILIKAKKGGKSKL

Turning to `O=C(O)Cc1cnc[nH]1`, the Potency entry in [1] and in test [5] was “inactive” each time. Besides, the outcome in [2], in [3] and in test [4] was inactive.

Take `CC[C@@]1(O)C(=O)OCc2c1cc1n(c2=O)Cc2cc3ccccc3nc2-1`: the Potency entry in [1] and in test [5] was “inactive” in each case. The result in [2], in test [3] and in test [4] was inactive.

On to `NC(CP(=O)(O)O)C(=O)O` (stereo unspecified), for which the Potency entry in test [1] and in test [5] was “inactive” throughout. In addition, the outcome in test [2], in test [3] and in [4] was inactive.

With `CC[C@@H](C(N)=O)N1CCCC1=O`, the Potency result in [1] and in test [5] was “inactive” each time. Besides, the call in [2], in [3] and in test [4] was inactive.

In the case of `O=C(Cc1ccc(Cl)c(Cl)c1)N1CCCCC1CN1CCCC1` (stereo unspecified), the Potency entry in test [1] and in [5] was “inactive” throughout. Moreover, the compound was called inactive in test [2], in [3] and in test [4].

Regarding `CC(=O)[C@H]1CCC2C3CC[C@H]4C[C@H](O)CC[C@]4(C)C3CC[C@@]21C` (stereo partly specified), in [1], the Potency result was “inactive”. Further, the call in test [2], in test [3] and in [4] was inactive.

`NC1CC1c1ccccc1` (stereo unspecified): the Potency result in test [1] was “inactive”. For the same compound, the compound was classed as inactive in [2], in [3] and in [4].

With `CC(=O)NCCc1c[nH]c2ccccc12`, the Potency entry in [1] and in test [5] was “inactive” in each case. For the same compound, the compound was called inactive in test [2], in test [3] and in [4].

Consider `NCCc1c[nH]c2ccccc12`, for which the Potency result in test [1] is “inactive”. Also, the compound was classed as inactive in test [2], in test [3] and in test [4].

In the case of `C#CCOC(=O)C1=CCCN(C)C1`, the Potency entry in [1] and in [5] was “inactive” throughout. Further, the compound was classed as inactive in test [2], in [3] and in test [4].

On to `O=C(O)CC[N+](=O)[O-]`, for which the Potency result in test [1] and in [5] was “inactive” each time. The call in test [2], in [3] and in test [4] was inactive.

As for `CS(=N)(=O)CC[C@H](N)C(=O)O` (stereo partly specified), in [1], the Potency entry is “inactive”. Also, the compound was classed as inactive in [2], in test [3] and in test [4].

`NCc1cc(=O)[nH]o1`: the Potency result in test [1] and in test [5] was “inactive” each time. Further, the compound was classed as inactive in test [2], in test [3] and in test [4].

Regarding `COc1cc(C(O)CN)ccc1O` (stereo unspecified), in test [1], the Potency was 2.24 µM (active). Also, the compound was called inactive in test [2], in [3] and in test [4]. The Potency result in test [5] is “inactive”.

On to `CCCCCCCCCCCCCCCC[N+](C)(C)C`, for which the Potency result in test [6] was “inactive”. The Potency in [7] was 8.09 µM (active).

For `CN1C2CCC1CC(OC(=O)c1cc(Cl)cc(Cl)c1)C2` (stereo unspecified), the Potency result in test [6], in [8], in [1] and in [5] was “inactive” in each case. Further, the call in test [2], in test [3] and in [4] was inactive.

For `CCCN(CCC)C1CCc2ccc(O)cc2C1` (stereo unspecified), in test [1], the Potency entry is “inactive”. Besides, the result in [2], in test [3] and in [4] was inactive.

`CC[N+]1(CCOC(=O)C(O)(c2ccccc2)c2ccccc2)CCCCC1`: the Potency entry in test [6], in test [9] and in test [8] was “inactive” in each case.

With `c1ccc(CCCN2CCN(CCOC(c3ccccc3)c3ccccc3)CC2)cc1`, the Potency entry in test [1] and in test [5] was “inactive” in each case. Besides, the compound was classed as inactive in test [2], in [3] and in test [4].

Turning to `C/C=C(/C)C(=O)O[C@H]1C(C)=C2[C@H]([C@@H]1OC(=O)CCCCCCC)[C@@](C)(OC(C)=O)C[C@H](OC(=O)CCC)[C@@]1(O)[C@H]2OC(=O)[C@@]1(C)O`, the Potency entry in test [1] and in test [5] was “inactive” throughout. In addition, the outcome in test [2], in test [3] and in test [4] was inactive.

Regarding `C[C@]12CCC(=O)C(O)=C1CC[C@@H]1[C@H]3CCC(=O)[C@@]3(C)CC[C@@H]12`, the Potency result in test [6] and in test [8] was “inactive” each time.

As to `CCCN1CCO[C@@H]2c3cc(O)ccc3OC[C@H]21`, the Potency in [1] is 4.47 µM (active) and 1.41 µM (active). The compound was called inactive in test [2], in [3] and in test [4]. Moreover, the Potency entry in [5] is “inactive”.

Take `NC(=NCCC[C@H](N)C(=O)O)N[N+](=O)[O-]`: the Potency entry in test [1] and in test [5] was “inactive” in each case. Further, the compound was called inactive in test [2], in test [3] and in [4].

Take `CNCCc1ccc(O)c(O)c1`: the Potency result in test [1] was “inactive”. Further, the compound was called inactive in test [2] and in test [4]. Moreover, the Potency in [5] is 0.13 µM (active).

With `O=C(O)[C@@H]1CCN1`, the Potency entry in test [1] and in test [5] was “inactive” in each case. Further, the compound was called inactive in test [2], in [3] and in [4].

For the compound `c1ccc2sc(C3(N4CCCCC4)CCCCC3)cc2c1`, the Potency result in test [1] and in [5] was “inactive” each time. The result in test [2], in test [3] and in [4] was inactive.

For `Clc1cnc(Oc2ccc(Oc3ncc(Cl)cc3Cl)cc2)c(Cl)c1`, the Potency entry in [1] and in [5] was “inactive” in each case. For the same compound, the compound was called inactive in test [2], in [3] and in test [4].

`C[C@@H]1O[C@H](C[N+](C)(C)C)C[C@H]1O`: the Potency result in [1] and in test [5] was “inactive” in each case. The compound was classed as inactive in test [2], in [3] and in test [4].

`Cc1cnc(Nc2ccc(F)cc2Cl)nc1-c1c[nH]c(C(=O)N[C@H](CO)c2cccc(Cl)c2)c1`: the Potency in [10] was 26.4 µM (active).

Consider `C[N+]1(C)C2CCC1CC(OC(=O)C(CO)c1ccccc1)C2` (stereo unspecified), for which the Potency entry in test [1] and in test [5] was “inactive” in each case. The compound was called inactive in test [2], in [3] and in test [4].

On to `Cc1nc(-c2ccc(-c3ccc(C(=O)N4CCc5cc6c(cc54)C4(CCN(C)CC4)CO6)cc3)c(C)c2)no1`, for which, in test [10], the Potency result was “inactive”.

Turning to `CC(C)[C@]12O[C@H]1[C@@H]1O[C@]13[C@]1(O[C@H]1C[C@H]1C4=C(CC[C@@]13C)C(=O)OC4)[C@@H]2O`, in test [10], the Potency was 0.0332 µM (active).

Turning to `COc1ccc2c(c[n+](C)c3c4cc5c(cc4ccc23)OCO5)c1OC`, the figures for the Potency in test [1] and in test [10] were 3.16 µM (active) and 23.5 µM (active), respectively. Besides, the outcome in test [2] and in [3] was inactive. The Potency result in [5] is “inactive”.

Regarding `Cc1ccccc1-n1c(Cn2cnc3c(N)ncnc32)nc2cccc(C)c2c1=O`, the Potency in [10] is 13.2 µM (active).

Consider `CNCCc1c[nH]c2ccc(O)cc12`, for which the outcome in [2], in test [3] and in test [4] was inactive. Moreover, the Potency entry in test [5] is “inactive”.

As for `Oc1ccc2c3c1O[C@H]1c4[nH]c5c(c4C[C@@]4(O)[C@@H](C2)N(CC2CC2)CC[C@]314)C[C@@]1(O)[C@H]2Cc3ccc(O)c4c3[C@@]1(CCN2CC1CC1)[C@H]5O4`, the Potency in test [1] was 12.6 µM (active). Moreover, the compound was called inactive in test [2], in test [3] and in [4]. The Potency result in test [5] is “inactive”.

`NC(N)=NOCCC(N)C(=O)O` (stereo unspecified): the Potency entry in [1] and in test [5] was “inactive” throughout. Besides, the result in test [2], in [3] and in [4] was inactive.

Consider `CC1=NN=C(c2ccc(N)cc2)c2cc3c(cc2C1)OCO3`, for which the result in [2], in [3] and in test [4] was inactive. Also, the Potency entry in [5] was “inactive”.

For `CC(C)(C)c1[nH]cnc1C=c1[nH]c(=O)c(=Cc2ccccc2)[nH]c1=O`, the Potency in [10] is 18.7 µM (active).
